This note sets out measurements from PubChem BioAssay (EPA / NIEHS).

Holding throughout (settings): mRNA level, 48 h; actives raise or lower the signal
Read-out in assay [1]: Cyclin D1 (CCND1), CCND1 (gene 595)
The assay is described as follows: LTEA_HepaRG_CCND1: Life Technologies and Expression Analysis (LTEA) Assay for Cyclin D1 (CCND1) using HepaRG (AID 2283451).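 As to AC50: differentiated human HepaRG liver cells in serum-free induction medium; TaqMan qRT-PCR transcript level normalised to ACTB GAPDH and POLR2A housekeeping genes.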 In outline:
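HepaRG plated 48 h, medium switched to serum-free induction medium, chemicals added in duplicate (top 100 uM, half-log steps, 0.5% DMSO) for 48 h, cells lysed, RNA measured by TaqMan qRT-PCR.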

Read-out in assay [2]: flavin-containing dimethylaniline monooxygenases 3 (FMO3), FMO3 (gene 2328)
The assay is described as follows: LTEA_HepaRG_FMO3: Life Technologies and Expression Analysis (LTEA) Assay for flavin-containing dimethylaniline monooxygenases 3 (FMO3) using HepaRG (AID 2283453).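 As to AC50: differentiated human HepaRG liver cells in serum-free induction medium.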 The method, boiled down: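 FMO3 transcript quantified by TaqMan qRT-PCR against three housekeeping genes after 48 h chemical exposure of HepaRG cells. Eight-point half-log series, top 100 uM, 0.5% DMSO vehicle; phenobarbital 1mM induction control; up- or down-regulation fitted.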

Read-out in assay [3]: Cytochrome P450 (CYP1A1), CYP1A1 (gene 1543)
In words: LTEA_HepaRG_CYP1A1: Life Technologies and Expression Analysis (LTEA) Assay for Cytochrome P450 (CYP1A1) using HepaRG (AID 2283454). The method, boiled down: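 HepaRG, 48 h post-plating switched to serum-free induction medium; 8-pt conc-response (top 100 uM, half-log, 0.5% DMSO), duplicates, 48 h. Lysis in RLT, TaqMan qRT-PCR for CYP1A1; gain or loss vs DMSO.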

Read-out in assay [4]: CFLAR gene, CFLAR (gene 8837)
In words: LTEA_HepaRG_CFLAR: Life Technologies and Expression Analysis (LTEA) Assay for CFLAR gene using HepaRG (AID 2283455). The method, boiled down: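 Transcript level by qRT-PCR (normalized to ACTB, GAPDH and POLR2A) after 48 h chemical exposure of HepaRG cells, top concentration 100 uM with half-log steps, 0.5% DMSO vehicle, duplicates; fitted bidirectionally against DMSO baseline.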

Read-out in assay [5]: Forkhead box O1 (FOXO1), FOXO1 (gene 2308)
In words: LTEA_HepaRG_FOXO1: Life Technologies and Expression Analysis (LTEA) Assay for Forkhead box O1 (FOXO1) using HepaRG (AID 2283456). In outline:
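FOXO1 transcript quantified by qRT-PCR after 48 h chemical exposure (top 100 uM, half-log steps, 0.5% DMSO) of HepaRG cells, housekeeping-normalized (ACTB/GAPDH/POLR2A). Changes fitted in both directions relative to vehicle.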

Read-out in assay [6]: growth arrest and DNA damage 45 (GADD45A), GADD45A (gene 1647)
The assay is described as follows: LTEA_HepaRG_GADD45A: Life Technologies and Expression Analysis (LTEA) Assay for growth arrest and DNA damage 45 (GADD45A) using HepaRG (AID 2283458). In outline: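 Transcript induction or loss, quantified by TaqMan qRT-PCR against three housekeeping genes, is the read-out. HepaRG cells received chemicals for 48 h across eight half-log concentrations from 100 uM in 0.5% DMSO; gain and loss fitted relative to DMSO.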

Read-out in assay [7]: Forkhead box O3 (FOXO3), FOXO3 (gene 2309)
The assay is described as follows: LTEA_HepaRG_FOXO3: Life Technologies and Expression Analysis (LTEA) Assay for Forkhead box O3 (FOXO3) using HepaRG (AID 2283459). The method, boiled down:
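FOXO3 transcript measured by qRT-PCR (normalized to ACTB, GAPDH, POLR2A) after 48 h exposure of HepaRG cells in serum-free induction medium. Duplicates, eight half-log concentrations up to 100 uM, 0.5% DMSO; gain or loss fitted against DMSO.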

Read-out in assay [8]: ABC Transporter (ABCC3), ABCC3 (gene 8714)
The assay is described as follows: LTEA_HepaRG_ABCC3: Life Technologies and Expression Analysis (LTEA) Assay for ABC Transporter (ABCC3) using HepaRG (AID 2283462). In outline:
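Human HepaRG, 48 h dosing, 8-pt half-log series from 100 uM, 0.5% DMSO vehicle, duplicates. ABCC3 mRNA by TaqMan qRT-PCR, housekeeping-normalized; bidirectional curve fit vs DMSO.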

Read-out in assay [9]: ABC Transporter (ABCB11), ABCB11 (gene 8647)
The assay is described as follows: LTEA_HepaRG_ABCB11: Life Technologies and Expression Analysis (LTEA) Assay for ABC Transporter (ABCB11) using HepaRG (AID 2283463). In outline: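 ABCB11 transcript levels quantified by TaqMan qRT-PCR against three housekeeping genes after 48 h chemical exposure of HepaRG cultures. Concentrations up to 100 uM in half-log steps, 0.5% DMSO vehicle; both induction and suppression scored.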

Read-out in assay [10]: ABC Transporter (ABCC2), ABCC2 (gene 1244)
The assay is described as follows: LTEA_HepaRG_ABCC2: Life Technologies and Expression Analysis (LTEA) Assay for ABC Transporter (ABCC2) using HepaRG (AID 2283464). In outline:
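HepaRG, 48 h post-plating; serum-free induction medium; cpd 8-pt, 100 uM top, half-log, 0.5% DMSO, duplicate, 48 h. Readout: ABCC2 mRNA by qRT-PCR, norm. ACTB/GAPDH/POLR2A. Bidirectional fit vs DMSO baseline.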

Read-out in assay [11]: Broad substrate specificity ATP-binding cassette transporter ABCG2 (Homo sapiens) (UniProt Q9UNQ0)
In words: LTEA_HepaRG_ABCG2: Life Technologies and Expression Analysis (LTEA) Assay for ABC Transporter (ABCG2) using HepaRG (AID 2283465). In outline:
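ABCG2 transcript was quantified by TaqMan qRT-PCR against three housekeeping genes in HepaRG cells. Cells were treated in duplicate for 48 h across an 8-point half-log series up to 100 uM, with 0.5% DMSO vehicle. Gain or loss versus DMSO was fit.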

Read-out in assay [12]: Peroxisomal acyl-coenzyme A oxidase 1 (ACOX1) gene, ACOX1 (gene 51)
The assay is described as follows: LTEA_HepaRG_ACOX1: Life Technologies and Expression Analysis (LTEA) Assay for Peroxisomal acyl-coenzyme A oxidase 1 (ACOX1) gene using HepaRG (AID 2283467). The method, boiled down: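 ACOX1 transcript levels were quantified by TaqMan qRT-PCR against three housekeeping genes after 48 h chemical exposure of differentiated human HepaRG cells. Exposure used eight half-log steps topping at 100 uM, 0.5% DMSO vehicle, in duplicate. Bidirectional curve fits were made relative to DMSO.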

Read-out in assay [13]: Alkaline Phosphatase, Placental (ALPP) gene, ALPP (gene 250)
The assay is described as follows: LTEA_HepaRG_ALPP: Life Technologies and Expression Analysis (LTEA) Assay for Alkaline Phosphatase, Placental (ALPP) gene using HepaRG (AID 2283468).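 As to AC50: differentiated human HepaRG liver cells in serum-free induction medium.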 In outline: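 HepaRG, 48 h plating then 48 h dosing, serum-free induction medium, 0.5% DMSO. 8 conc, half-log, max 100 uM, duplicates. Endpoint: ALPP transcript by qRT-PCR, housekeeping-normalized; gain or loss fitted vs DMSO.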

Read-out in assay [14]: Bcl-2 (BAD) gene, BAD (gene 572)
In words: LTEA_HepaRG_BAD: Life Technologies and Expression Analysis (LTEA) Assay for Bcl-2 (BAD) gene using HepaRG (AID 2283469). The method, boiled down:
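Read-out: qRT-PCR of BAD mRNA, normalized to three housekeeping genes. Human HepaRG cultures got 48 h chemical exposure in 0.5% DMSO, duplicate eight-point half-log series topping at 100 uM. Gain or loss of signal fitted versus DMSO vehicle.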

Read-out in assay [15]: catalase (CAT), CAT (gene 847)
In words: LTEA_HepaRG_CAT: Life Technologies and Expression Analysis (LTEA) Assay for catalase (CAT) using HepaRG (AID 2283452).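 As to AC50: TaqMan qRT-PCR signal normalized to ACTB GAPDH and POLR2A housekeeping genes.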 The method, boiled down: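 Expression of CAT was quantified by TaqMan qRT-PCR with ACTB/GAPDH/POLR2A normalization after 48 h chemical exposure of HepaRG. Eight-point half-log series, top 100 uM, in 0.5% DMSO; gain or loss fitted against vehicle.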

Read-out in assay [16]: ABC Transporter (ABCB1), ABCB1 (gene 5243)
The assay is described as follows: LTEA_HepaRG_ABCB1: Life Technologies and Expression Analysis (LTEA) Assay for ABC Transporter (ABCB1) using HepaRG (AID 2283460). The method, boiled down: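 ABCB1 transcript level measured by TaqMan qRT-PCR against three housekeeping genes after 48 h chemical exposure of differentiated HepaRG cells. Top concentration 100 uM, half-log steps, eight points, 0.5% DMSO vehicle; bidirectional fit relative to DMSO.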

Read-out in assay [17]: ATP-citrate lyase (ACLY), ACLY (gene 47)
In words: LTEA_HepaRG_ACLY: Life Technologies and Expression Analysis (LTEA) Assay for ATP-citrate lyase (ACLY) using HepaRG (AID 2283466). The method, boiled down: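 ACLY mRNA quantified by qRT-PCR on Fluidigm arrays against three housekeeping genes, after 48 h chemical treatment of HepaRG cells (top concentration 100 uM, half-log steps, 0.5% DMSO vehicle). Up- or down-regulation fitted relative to DMSO.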

Read-out in assay [18]: growth arrest and DNA damage 45 (GADD45B), GADD45B (gene 4616)
In words: LTEA_HepaRG_GADD45B: Life Technologies and Expression Analysis (LTEA) Assay for growth arrest and DNA damage 45 (GADD45B) using HepaRG (AID 2283461). The method, boiled down:
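HepaRG, ~100,000 cells/well, 48 h plating; serum-free induction medium; cpd 100 uM top, half-log x8, 0.5% DMSO, duplicate, 48 h; lysis in RLT, RNA isolation, qRT-PCR; norm ACTB/GAPDH/POLR2A; bidirectional fit vs DMSO.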

The source made the active and inactive calls. The calls were made as follows: active = hit-call score of the fitted dose curve at least 0.9, where 1 is the maximum; inactive = score below 0.9.

Sequence of Broad substrate specificity ATP-binding cassette transporter ABCG2 (Homo sapiens) (Q9UNQ0 whole entry, looked up): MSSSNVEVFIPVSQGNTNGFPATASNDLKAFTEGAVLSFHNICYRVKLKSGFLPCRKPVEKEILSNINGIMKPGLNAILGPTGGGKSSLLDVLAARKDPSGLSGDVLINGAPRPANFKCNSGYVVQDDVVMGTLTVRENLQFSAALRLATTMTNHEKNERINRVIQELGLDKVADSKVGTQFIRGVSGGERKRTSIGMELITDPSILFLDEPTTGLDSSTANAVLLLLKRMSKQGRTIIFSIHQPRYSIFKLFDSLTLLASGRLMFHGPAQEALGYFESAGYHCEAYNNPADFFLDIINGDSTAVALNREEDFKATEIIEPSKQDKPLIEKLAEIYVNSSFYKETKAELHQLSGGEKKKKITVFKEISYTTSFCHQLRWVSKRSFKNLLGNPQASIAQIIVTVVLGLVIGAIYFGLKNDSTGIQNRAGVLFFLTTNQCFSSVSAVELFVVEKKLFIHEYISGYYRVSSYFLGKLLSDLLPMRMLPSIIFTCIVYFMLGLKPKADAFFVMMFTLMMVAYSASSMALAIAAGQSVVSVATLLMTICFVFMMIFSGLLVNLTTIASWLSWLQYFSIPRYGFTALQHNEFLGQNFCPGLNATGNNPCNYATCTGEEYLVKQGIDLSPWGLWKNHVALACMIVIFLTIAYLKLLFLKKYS

`CC(C)C1(C)N=C(c2ncccc2C(=O)O)NC1=O` (stereo not given): the molecule was classed as inactive in [1], in assay [2], in assay [3], in [4], in [5] and in [6]. Also, the call in assay [7], in assay [8], in assay [9], in assay [10], in assay [11] and in [12] was inactive. For the same molecule, the molecule was called inactive in [13] and in [14].

Regarding `CNC(=O)N(C)c1nnc(C(C)(C)C)s1`, the outcome in assay [1], in [2], in assay [4], in [6], in assay [7] and in assay [8] was inactive. Moreover, the molecule was classed as inactive in assay [9], in assay [10], in assay [11], in [12], in [13] and in [14]. Further, the AC50 in [3] is 42.9 µM (active).

As to `CN/C(=N\[N+](=O)[O-])NCc1cnc(Cl)s1`, the outcome in [1], in [15], in assay [2], in assay [3], in [4] and in assay [6] was inactive. In addition, the result in [7], in assay [16], in assay [8], in assay [9], in [10] and in assay [12] was inactive. In addition, the result in assay [13] and in assay [14] was inactive. The AC50 in assay [11] was 28.6 µM (active).

For `CCOc1nc(C(Cl)(Cl)Cl)ns1`, the AC50 was 1.18 µM (active) in [1]; 0.644 µM (active) in [2]; 1.44 µM (active) in [3]; 0.912 µM (active) in [4]; 1.49 µM (active) in [6]; 0.967 µM (active) in [7]. Also, the AC50 in assay [16] was 1.05 µM (active); in assay [9] it was 1.08 µM (active); in assay [11], 1.29 µM (active); in assay [12], 1.11 µM (active); in assay [13] it was 2.14 µM (active); in assay [14], 1.3 µM (active). In addition, the outcome in assay [8] and in assay [10] was inactive.

For `Cn1c(-c2ccccc2)cc(-c2ccccc2)[n+]1C`, the half-maximal activity concentration (AC50) was 75.6 µM (active) in assay [1]; 21.9 µM (active) in assay [15]; 50 µM (active) in assay [2]; 75 µM (active) in [3]; 82.3 µM (active) in assay [4]; 77.7 µM (active) in [5]. The AC50 in [7] is 2.57 µM (active); in assay [8] it was 2.67 µM (active); in assay [9], 24.4 µM (active); in assay [10], 62.6 µM (active); in [12], 21.2 µM (active); in [13], 50 µM (active). Also, the call in [6], in assay [11] and in [14] was inactive.

For `CO/N=C(/C1=NOCCO1)c1ccccc1Oc1ncnc(Oc2ccccc2Cl)c1F`, the outcome in assay [1], in [4], in assay [7], in [16] and in assay [14] was inactive. For the same molecule, the AC50 is 24.9 µM (active) in assay [2]; 33 µM (active) in assay [3]; 10 µM (active) in assay [5]; 29.6 µM (active) in [6]; 6.69 µM (active) in assay [8]; 29.2 µM (active) in assay [9]. For the same molecule, the AC50 is 50 µM (active) in assay [10]; 8.72 µM (active) in [11]; 12.5 µM (active) in assay [17]; 15.4 µM (active) in [12]; 5.39 µM (active) in assay [13].

For `CCOc1nc(F)cc2nc(S(=O)(=O)Nc3c(Cl)cccc3Cl)nn12`, the call in assay [1], in [2], in assay [3], in assay [4], in [6] and in assay [7] was inactive. The result in [16], in assay [8], in assay [11], in [12], in [13] and in assay [14] was inactive. Also, the AC50 in [9] is 41.7 µM (active); in [10] it was 7.91 µM (active).

Turning to `OC(c1ccc(Cl)cc1)(c1ccc(Cl)cc1)C(Cl)(Cl)Cl`, the molecule was called inactive in assay [1], in assay [4], in [6], in [7], in assay [18] and in assay [8]. In addition, the molecule was classed as inactive in [10], in assay [17] and in assay [13]. For the same molecule, the AC50 in [3] was 11.9 µM (active); in assay [9], 72.4 µM (active); in [11], 50 µM (active); in assay [12], 50 µM (active); in assay [14], 70.1 µM (active).
